According to ChEMBL document CHEMBL5308504, “Tm Shift (DSF) assay results for EUbOPEN Chemogenomics Library” (2023):

Tests used:
[1] = target: Bromodomain-containing protein 4 (Homo sapiens) (UniProt O60885); settings: Compound concentration 20.0 uM, Protein concentration 2.0 uM, Result type QC Liability
[2] = target: T1, Transcription intermediary factor 1-alpha (Homo sapiens) (UniProt O15164); settings: Compound concentration 20.0 uM, Protein concentration 2.0 uM, Result type QC Liability
T1 sequence (whole entry): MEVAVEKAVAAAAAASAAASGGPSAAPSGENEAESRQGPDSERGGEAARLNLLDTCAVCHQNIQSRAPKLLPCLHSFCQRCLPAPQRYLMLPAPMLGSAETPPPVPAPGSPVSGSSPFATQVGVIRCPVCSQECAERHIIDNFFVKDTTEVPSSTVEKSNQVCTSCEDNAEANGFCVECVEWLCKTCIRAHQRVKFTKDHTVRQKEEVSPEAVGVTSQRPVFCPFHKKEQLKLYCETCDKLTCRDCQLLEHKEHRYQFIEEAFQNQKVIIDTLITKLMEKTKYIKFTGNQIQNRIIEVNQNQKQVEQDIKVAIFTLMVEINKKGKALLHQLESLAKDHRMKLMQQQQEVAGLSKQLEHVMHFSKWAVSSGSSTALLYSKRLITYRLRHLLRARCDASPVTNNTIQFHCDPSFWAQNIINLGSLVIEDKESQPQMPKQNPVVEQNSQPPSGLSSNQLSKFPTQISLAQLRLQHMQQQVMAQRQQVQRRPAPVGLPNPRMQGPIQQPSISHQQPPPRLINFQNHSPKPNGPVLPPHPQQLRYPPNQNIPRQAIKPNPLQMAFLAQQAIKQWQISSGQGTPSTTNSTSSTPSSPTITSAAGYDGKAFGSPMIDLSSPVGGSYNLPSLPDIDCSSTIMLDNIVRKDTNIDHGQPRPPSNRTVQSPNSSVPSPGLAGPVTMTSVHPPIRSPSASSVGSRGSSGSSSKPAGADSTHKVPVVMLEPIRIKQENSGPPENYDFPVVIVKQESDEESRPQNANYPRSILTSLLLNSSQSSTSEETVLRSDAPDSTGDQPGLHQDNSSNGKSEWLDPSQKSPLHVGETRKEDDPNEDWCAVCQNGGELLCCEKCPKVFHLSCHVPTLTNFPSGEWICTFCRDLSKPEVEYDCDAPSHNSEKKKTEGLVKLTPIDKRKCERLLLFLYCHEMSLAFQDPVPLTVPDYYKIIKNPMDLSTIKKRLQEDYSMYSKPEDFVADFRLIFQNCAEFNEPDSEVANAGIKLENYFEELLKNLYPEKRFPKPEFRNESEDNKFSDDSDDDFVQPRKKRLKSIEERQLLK

SMILES	ΔTm [1] [°C]	ΔTm [2] [°C]
Cc1cccc(-c2[nH]c(CNc3ccccc3F)nc2-c2ccc3ncnn3c2)n1	-1.53	-2.12
CC(=O)Nc1nc(C)c(S(=O)(=O)Nc2ccc(C(O)(C(F)(F)F)C(F)(F)F)cc2)s1	-1.81	-0.92
Cc1c(N2CCNCC2)nc2ccc(Br)cc2c1C(=O)NC[C@H](CCC(=O)O)c1ccccc1Cl	-1.62	-1.51
Cc1cc(CN)cc(C)c1-c1ncn(C)c1-c1cncn1C	-1.42	0.01
C[C@@H](Oc1cc(-n2cnc3ccc(OC4CCN(C)CC4)cc32)sc1C(N)=O)c1ccccc1Cl	-2.01	-2.55
N=C(N)NCCC[C@H](NC(=O)CC1(CC(=O)N2CCN(C3c4ccccc4NC(=O)c4ccccc43)CC2)CCCC1)C(=O)NCCn1c(=O)n(-c2ccccc2)n(-c2ccccc2)c1=O (stereo partly specified)	0.44	-2.38
Cc1cc2ncnn2cc1Nc1ncc2c(n1)n(C1CCOCC1)c(=O)n2C	-1.59	-4.66
O=C(NC1CCNCC1)c1n[nH]cc1NC(=O)c1c(Cl)cccc1Cl	-0.14	-1.34
COc1cc(CN(CCN)C(=O)N[C@@H](C)c2ccccc2)ccc1OCc1ccccc1	-1.26	-0.9
COc1ccccc1N1CCN(c2ncnc3c2cnn3-c2ccccc2)CC1	0.01	0.1
CC(C)C(=O)N[C@@H]1CCN(C(=O)Nc2nc3c(s2)-c2nc(-c4ccccc4Cl)ncc2CC3)C1	-0.28	-3.41
CCCCCCC(Sc1nc(Cl)cc(NCc2ccc(-c3ccccc3)cc2)n1)C(=O)O (stereo unspecified)	-1.48	0.51
CCS(=O)(=O)Nc1cccc(Oc2cncc(Nc3ccc(I)cc3F)c2C(N)=O)c1	-0.22	1.47
